This passage reports inhibition results from PubChem BioAssay AID652154 (Broad Institute, 2013).

Out of some 360,000 compounds screened, about 4,200 (1.2%) were called active. This is one part of a sample in which actives are shown more often than they occur.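 How the source made its calls: active means mean replicate inhibition at least 60% with every replicate also reaching 60%; inconclusive means only one of the two criteria is met; inactive means mean below 60% and not all replicates reaching 60%.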

For orientation: inhibition means the relative decrease from the control value, in per cent.

The test is described as follows: inhibitors of PAX8-driven TPO luciferase reporter, primary screen, RMG-I cells, single concentration (AID 652154).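 Further: luciferase light reporting Pax8 driven TPO promoter activity; plate controls were median of neutral control wells for no effect and mitoxantrone controls for full effect.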 Particulars: SteadyGlo, 24 h, at 12.6 µM, hits give high values.
Consider `O=C(C[C@@H]1CC[C@@H]2[C@H](COC[C@H](O)CN2C(=O)c2ccncc2)O1)NCc1cc(F)cc(F)c1`, for which the inhibition was -12.3% (inactive).

Regarding `COc1ccccc1NC(=O)N[C@H]1C=C[C@@H](CC(=O)N[C@@H](C)c2ccccc2)O[C@@H]1CO`, the inhibition was 4.41% (inactive).

For `COc1ccc(NC(=O)Nc2ccc3c(c2)C(=O)N([C@H](C)CO)C[C@H](C)[C@H](CN(C)S(=O)(=O)c2ccc(Cl)cc2)OCCCC[C@H](C)O3)cc1`, the inhibition was 26.6% (inactive). In the case of `C[C@@H]1CN([C@@H](C)CO)C(=O)c2cccc(NS(=O)(=O)c3cn(C)cn3)c2O[C@@H]1CN(C)Cc1ccc(Cl)c(Cl)c1`, the inhibition is -5.72% (inactive). The value for `CO[C@H]1O[C@H](CO)[C@@H](OC(=O)Nc2ccccc2-c2ccccc2)[C@H](OC(=O)Nc2ccccc2)[C@H]1OC(=O)Nc1ccccc1` was 80% (active); that for `C[C@@H]1CN([C@@H](C)CO)C(=O)c2cccc(NC(=O)CCCCCC(=O)Nc3ccccc3N)c2O[C@H]1CN(C)C(=O)Nc1ccccc1` was -12.6% (inactive). The same measure for `CC(C)NC(=O)N[C@@H]1CC[C@H](CCn2cc(-c3ccccc3)nn2)O[C@H]1CO`: -6.01% (inactive); for `Cc1ccc(C(=O)N2CCN(S(=O)(=O)N3CCOCC3)CC2)cc1`: -3.97% (inactive). The value for `CN1CCCCC(NC(=O)C(C)(C)C)C1=O` (stereo unspecified) was 8.76% (inactive).

Turning to `C/C(=N\NC(=O)c1cccc(N2CCCC2=O)c1)c1ccc(N)cc1`, the inhibition was -0.282% (inactive).

For `CC(C)CC1NC(=O)c2cc(Cl)ccc2-n2c1nc1ccccc1c2=O` (stereo unspecified), the inhibition was 6.69% (inactive). The same measure for `C[C@H](CO)N1C[C@H](C)[C@@H](CN(C)C(=O)c2cnccn2)Oc2ncc(-c3ccccc3F)cc2C1=O`: 2.74% (inactive); for `C[C@@H]1CCCCO[C@H](CN(C)CC2CC2)[C@@H](C)CN([C@H](C)CO)C(=O)c2cc(NC(=O)Nc3ccc(F)cc3)ccc2O1`: 2.41% (inactive); for `CCCCCCCCn1c2c(c(=N)c3c1CCC3)CCCC2`: 96.6% (active). The value for `Cc1noc(C)c1S(=O)(=O)Nc1ccc2c(c1)CC(=O)N([C@@H](C)CO)C[C@@H](C)[C@@H](CN(C)C(=O)Nc1ccc(C(F)(F)F)cc1)O2` was 4.57% (inactive). The same measure for `C=CCC[C@H](Cc1ccc(F)cc1)C(=O)OC[C@H](C)NC(=O)[C@H](CC=C)CC(=O)N(CCO)Cc1ccccc1`: 23.7% (inactive); for `COc1cc2ccccc2cc1C(=O)Nc1ccccc1C`: -95.1% (inactive).

As for `C[C@@H]1CCCCO[C@@H](CN(C)S(=O)(=O)c2cn(C)cn2)[C@H](C)CN([C@H](C)CO)C(=O)c2cc(NS(=O)(=O)c3ccc(Cl)cc3)ccc2O1`, the inhibition is 4.97% (inactive). Regarding `CN(C)C(=O)c1cccc(-c2cnc3c(NC=O)cc(-c4ccc(F)cc4)cn23)c1`, the inhibition is 33.9% (inactive). The same measure for `O=S(=O)(NCc1ccccn1)c1ccc(Br)s1`: -3.1% (inactive).

For the compound `CC(C)NC(=O)N1[C@H](CO)[C@@H]2c3ccccc3N(C(=O)c3ccccc3F)C[C@@H]21`, the inhibition was -9.8% (inactive). The same measure for `O=C(N[C@H]1CC[C@H](CCNS(=O)(=O)c2ccc(F)cc2)O[C@H]1CO)C1CCC1`: 5.47% (inactive); for `CCCCc1c(-c2ccc(Cl)cc2)ncn1CCc1ccccc1OC`: 33.1% (inactive); for `Cc1ccc(Oc2cc(NC(=O)CCCn3nc(C)c([N+](=O)[O-])c3C)cc([N+](=O)[O-])c2)cc1`: 84.6% (active). The same measure for `O=C(C[C@@H]1CC[C@@H](NC(=O)CC2CC2)[C@H](CO)O1)NCc1ccc(-c2ccccc2)cc1`: 2.89% (inactive). The value for `COc1cccc(-c2ccc([C@@H]3[C@@H](CO)N(C(=O)c4ccccn4)[C@H]3C#N)cc2)c1` was -77.2% (inactive).

For the compound `COc1ccc(S(=O)(=O)N2CCCCN3[C@H](C2)[C@H](c2ccc(C#CCC(C)C)cc2)[C@@H]3CO)cc1`, the inhibition was 18.7% (inactive). The same measure for `CC[C@]1(O)CC2CN(CCc3c([nH]c4ccccc34)[C@@](C(=O)OC)(c3cc4c(cc3OC)N(C=O)[C@H]3[C@@](O)(C(=O)OC)[C@H](OC(C)=O)[C@]5(CC)C=CCN6CC[C@]43[C@@H]65)C2)C1` (stereo partly specified): 82% (active); for `C[C@H]1CN([C@@H](C)CO)S(=O)(=O)c2ccc(C#CC3CCCC3)cc2O[C@H]1CN(C)C(=O)Cc1ccncc1`: 32.9% (inactive). As to `COc1ccccc1C#Cc1ccc2c(c1)O[C@@H](CN(C)Cc1cncnc1)[C@H](C)CN([C@@H](C)CO)S2(=O)=O`, the inhibition was 74.3% (active).

Regarding `N#Cc1c(NC(=O)CCCl)sc2c1CCCCC2`, the inhibition is 60.9% (active).

In the case of `C/C=C/c1ccc([C@H]2[C@@H](C#N)N(C(=O)CN3CCOCC3)[C@@H]2CO)cc1`, the inhibition is -6.35% (inactive).

On to `CC(OC(=O)/C=C/c1ccccc1)C(=O)NC1CCCCC1C` (stereo unspecified), for which the inhibition is -9.75% (inactive). The value for `O=C(O)C(=Cc1ccc([N+](=O)[O-])cc1)CCc1ccccc1` was 8.95% (inactive); that for `COc1cccc(-c2ccc([C@H]3[C@H]4CN(C(=O)NC(C)C)CC(=O)N4[C@H]3CO)cc2)c1` was -13.6% (inactive); that for `COc1ccc2[nH]c3c(C)c4cc[n+](C)cc4c(C)c3c2c1` was 70.3% (active). Take `CN(C(=O)CSc1nnc(C2CC2)n1C)C1CCCc2ccccc21` (stereo unspecified): the inhibition is 8.2% (inactive). The value for `C[C@@H](NC(=O)C[C@H]1C=C[C@@H](NC(=O)CN2CCOCC2)[C@@H](CO)O1)c1ccccc1` was -7.59% (inactive).

On to `COc1cccc(-n2c(=S)[nH]c3c(oc4ccccc43)c2=O)c1`, for which the inhibition was 3.59% (inactive). The value for `COc1ccc(-c2cc(C(F)(F)F)nc(S(C)(=O)=O)n2)cc1OC` was 122% (active); that for `CN1[C@@H]2CN(C(=O)c3ccc(F)cc3)c3ccccc3[C@@H]2[C@@H]1CO` was -1.94% (inactive); that for `OC[C@@H]1[C@H](c2ccc(C#CC3CC3)cc2)[C@@H]2CN(CCC(F)(F)F)CCCCN12` was -6.92% (inactive).

`C[C@@H]1CN([C@@H](C)CO)C(=O)c2cc(NS(=O)(=O)c3ccccc3)ccc2O[C@@H](C)CCCCO[C@@H]1CN(C)S(=O)(=O)c1cccs1`: the inhibition was 17.1% (inactive). The value for `COc1cccc(S(=O)(=O)N(C)C[C@@H]2Oc3cc(C4=CCCCC4)ccc3S(=O)(=O)N([C@H](C)CO)C[C@H]2C)c1` was 65.8% (active). The value for `C[C@H]1CCCCO[C@H](CN(C)C(=O)NC2CCCCC2)[C@@H](C)CN([C@@H](C)CO)C(=O)c2cc(NC(=O)Nc3ccc4c(c3)OCO4)ccc2O1` was 66.1% (active); that for `C[C@H](CO)N1C[C@H](C)[C@@H](CN(C)C)Oc2ccc(N(C)C)cc2C1=O` was -23.1% (inactive).

As to `S=c1[nH]nc(-c2cccnc2)n1/N=C/C(Cl)=C\c1ccccc1`, the inhibition was 72.4% (active). The value for `COc1cccc(CNC(=O)C[C@H]2CC[C@@H](NC(=O)C3CCC3)[C@@H](CO)O2)c1` was -6.76% (inactive); that for `O=C(C[C@H]1CC[C@@H]2[C@H](COC[C@H](O)CN2C(=O)c2ccc3c(c2)OCO3)O1)NC1CCC1` was -16.6% (inactive).

With `C[C@H]1CN([C@@H](C)CO)S(=O)(=O)c2ccc(C#Cc3ccncc3)cc2O[C@@H]1CN(C)C(=O)Nc1ccc2c(c1)OCO2`, the inhibition is 101% (active). Take `COc1ccc(C#Cc2ccc([C@H]3[C@@H](CO)N4CCCCN(C(=O)Nc5ccccc5)C[C@H]34)cc2)cc1`: the inhibition is 85.6% (active).
